# Laboratory results from PubChem BioAssay AID1835 (Johns Hopkins Ion Channel Center, 2009).
# About 750 (31%) of roughly 2,400 compounds were called active.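 Rule for the calls: active = median signal gain over dofetilide-blocked control wells reaching their mean plus 3 SD, so readout 1 at least 0; inactive = the rest.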 Some of the results follow. Where a SMILES comes first, the peptide text is derived from it. The star is where a group is joined. Cbz = O=C(OCc1ccccc1)*
# Target: Voltage-gated inwardly rectifying potassium channel KCNH2 (Homo sapiens) (UniProt Q12809)
# Test: modulators restoring hERG flux under dofetilide – cell-based, thallium flux, duplicate retest, dofetilide IC70, confirmation (AID 1835)
# Conditions: hERG cell line, FluxOR thallium flux, dofetilide-blocked; at 10 µM; hits give high values
# Sequence of Voltage-gated inwardly rectifying potassium channel KCNH2 (Homo sapiens) (Q12809 whole entry, looked up): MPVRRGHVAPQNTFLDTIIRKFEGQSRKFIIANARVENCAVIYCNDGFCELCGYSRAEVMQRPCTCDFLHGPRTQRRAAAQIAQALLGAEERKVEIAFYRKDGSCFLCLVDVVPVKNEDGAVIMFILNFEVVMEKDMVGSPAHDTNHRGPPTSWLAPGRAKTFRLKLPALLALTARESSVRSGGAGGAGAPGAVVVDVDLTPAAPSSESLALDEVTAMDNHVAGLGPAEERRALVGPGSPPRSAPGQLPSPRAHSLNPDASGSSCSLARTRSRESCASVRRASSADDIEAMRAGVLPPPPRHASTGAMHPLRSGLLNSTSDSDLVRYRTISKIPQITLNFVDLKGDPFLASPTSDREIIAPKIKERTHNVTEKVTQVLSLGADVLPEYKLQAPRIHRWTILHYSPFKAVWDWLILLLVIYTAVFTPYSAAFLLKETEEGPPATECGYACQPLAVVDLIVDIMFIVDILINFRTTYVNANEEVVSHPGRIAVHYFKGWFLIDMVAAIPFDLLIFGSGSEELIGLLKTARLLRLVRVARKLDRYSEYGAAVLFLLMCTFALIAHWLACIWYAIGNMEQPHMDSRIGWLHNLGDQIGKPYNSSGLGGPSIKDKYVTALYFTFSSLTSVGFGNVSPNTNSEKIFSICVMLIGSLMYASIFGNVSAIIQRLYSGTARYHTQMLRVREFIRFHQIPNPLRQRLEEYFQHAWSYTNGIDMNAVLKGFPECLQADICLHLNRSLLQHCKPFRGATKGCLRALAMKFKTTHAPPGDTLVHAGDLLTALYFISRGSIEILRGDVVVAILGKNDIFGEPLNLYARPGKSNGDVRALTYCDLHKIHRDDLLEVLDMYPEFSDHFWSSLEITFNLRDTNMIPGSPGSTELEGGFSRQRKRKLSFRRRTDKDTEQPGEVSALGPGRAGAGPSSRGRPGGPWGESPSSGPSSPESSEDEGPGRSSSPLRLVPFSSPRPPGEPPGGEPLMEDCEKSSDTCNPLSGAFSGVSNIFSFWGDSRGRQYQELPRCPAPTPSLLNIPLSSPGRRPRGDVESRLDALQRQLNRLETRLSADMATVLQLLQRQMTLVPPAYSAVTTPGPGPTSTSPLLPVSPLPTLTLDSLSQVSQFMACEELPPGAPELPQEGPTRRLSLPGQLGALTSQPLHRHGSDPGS
row,SMILES,"activity increase over dofetilide control, less the hit threshold"
1,COc1ccc(S(=O)(=O)N2CCN(C(=O)CNC(=O)c3ccc4c(c3)OCO4)CC2)cc1,-11% (inactive)
2,COCCCN1C(=O)C(=O)/C(=C(/O)c2ccc(S(=O)(=O)N3CCOCC3)cc2)C1c1ccc(F)cc1 (centres undefined),-5% (inactive)
3,Cc1ccccc1OCC(=O)N=Nc1c(O)n(C)c2ccccc12,-5% (inactive)
4,O=C(O)C/C(=C\c1cc(Br)cs1)c1nc2ccccc2o1,-6% (inactive)
5,CSc1nc(=S)cc(C)[nH]1,5% (active)
6,Cc1csc(NC(=O)C2C3C=CC(C3)C2C(=O)O)n1 (centres undefined),-19% (inactive)
7,O=C(NC(=S)N1CCN(c2c(Cl)cccc2[N+](=O)[O-])CC1)c1cccs1,2% (active)
8,Cn1cnnc1SCC(=O)NCc1ccccc1,-20% (inactive)
9,CCC(C)C(NC(=O)C(C)NC(=O)CNC(=O)CNC(=O)OCc1ccccc1)C(=O)OC (centres undefined) (Cbz-GGAI-OMe; configuration not given here),-22% (inactive)
10,CSc1nc(C)c2c(n1)N(c1ccc(C(C)C)cc1)CC2,-9% (inactive)
11,COc1cc(OC)c(C2=NOC(C(=O)Nc3ccc4c(c3)OCO4)C2)cc1Cl (centres undefined),-21% (inactive)
12,CCOC(=O)N1CCN(c2c(-c3ccc(C)c(C)c3)c(=O)c2=O)CC1,1% (active)
13,O=C(Nc1ccc(-c2csc(Nc3cccc(C(F)(F)F)c3)n2)cc1)c1ccccc1,-25% (inactive)
14,CC1(C)CC2(CCO1)C(Nc1ccccc1)=NC(=S)N2CC(N)=O (centres undefined),-15% (inactive)
15,O=C(NNC(=O)c1ccc(Cl)cc1Cl)c1cnccn1,-16% (inactive)
16,Cc1ccc(CN2CCN(/N=C/c3ccc(O)c(O)c3)CC2)cc1,7% (active)
17,O=c1c2c3c(sc2[nH]c(=S)n1Cc1ccco1)CCC3,18% (active)
18,COc1ccccc1C(=O)NNC(=O)C(=O)Nc1cccc(Cl)c1C,100% (active)
19,Cc1ccc(Nc2cc(C)nn2-c2nc(C)cc(=O)[nH]2)cc1,40% (active)
20,Brc1ccc(Nc2nc(-c3cccnc3)cs2)cc1,-12% (inactive)
21,CC(C)(C)C(=O)NC(=S)N1CCOCC1,3% (active)
22,Cc1ccc(/C=N/N2C(=O)c3ccccc3NC2c2ccc(C)cc2)cc1 (centres undefined),-7% (inactive)
23,Cc1ccc(-c2onc3ccc(Cl)cc23)cc1,0% (inactive)
24,O=C(NC(=S)N(CC1CCC1)CC1CCCO1)c1cccc([N+](=O)[O-])c1 (centres undefined),14% (active)
25,O=C(O)Cc1cc(I)c(Oc2ccc(O)c(I)c2)c(I)c1,18% (active)
26,CNC(=O)c1c(O)c2cccc3c2n(c1=O)CC3,-17% (inactive)
27,O=C(NC(=S)Nc1ncc(Br)cc1Br)c1ccccc1,11% (active)

row,SMILES,"activity increase over dofetilide control, less the hit threshold"
1,O=C(COc1ccc(Cl)cc1)N1CCN(Cc2ccc3c(c2)OCO3)CC1,-17% (inactive)
2,C=C(C)C1CC=C(C)/C(=N/NC(=O)CCC(=O)Nc2ccccc2Cl)C1 (centres undefined),-17% (inactive)
3,CSc1nc(C)c(Cc2ccccc2)c(=O)[nH]1,-20% (inactive)
4,Cc1c(C)n(CCN(C)C)c2ccc(C(=O)OCCN(C)C)cc12,-7% (inactive)
5,S=c1[nH]nc(CSc2nc3ccccc3s2)n1C1CCCCC1,5% (active)
6,Cn1ncc2c(O/N=C(\N)c3ccc(C(F)(F)F)cc3)ncnc21,-15% (inactive)
7,Cc1ccc(C2=NN(C(=O)CCCC(=O)O)C(c3ccc4c(c3)OCO4)C2)cc1 (centres undefined),-23% (inactive)
8,CC(=O)c1ccc(N2CCN(C(=O)Cc3ccccc3)CC2)c(F)c1,-15% (inactive)
9,Cc1csc(NC(=S)NC(=O)c2ccccc2)n1,10% (active)
10,CCOc1ccc(NC(=O)C2C(C(=O)O)C3(Cl)C(Cl)=C(Cl)C2(Cl)C3(Cl)Cl)cc1 (centres undefined),-8% (inactive)
11,Cc1[nH]n(-c2cccc3ccccc23)c(=O)c1/C=N/c1sc2c(c1C#N)CCC2,3% (active)
12,N#Cc1c(-c2ccc(Cl)cc2)cc(-c2cccs2)nc1SCC(=O)O,-22% (inactive)
13,COc1cccc(/C=N/Nc2nc3ccccc3[nH]2)c1O,-4% (inactive)
14,COc1ccc(N2CCN(C(=S)NC(=O)c3cccs3)CC2)c([N+](=O)[O-])c1,1% (active)
15,Cc1cc(N2CCN(C)CC2)nc(N2CCOCC2)n1,-6% (inactive)
16,O=C(O)c1ccc(N=NNc2cccc([N+](=O)[O-])c2)cc1,-2% (inactive)
17,O=C(NCc1cccc(Cl)c1)c1ccncc1,-10% (inactive)
18,O=C1C=C(c2ccccc2)OC(=O)C1C(=O)c1ccccc1 (centres undefined),-4% (inactive)
19,COc1ccc(-c2csc(NC(=S)NC(=O)c3ccc4ccccc4c3)n2)cc1OC,-9% (inactive)
20,CCC(=O)N1CCN(c2nc(CC)nc3sc4c(c23)CCCC4)CC1,-30% (inactive)
21,O=C(NC(=S)Nc1ccccc1N1CCCC1)c1ccco1,4% (active)
22,CCc1nc(C)ccc1OCC(=O)N1CCc2c([nH]c3ccccc23)C1c1ccccn1 (centres undefined),-24% (inactive)
23,COC(=O)c1ccccc1NC(=O)C1CCCN(S(C)(=O)=O)C1 (centres undefined),-17% (inactive)
24,O=C(COC(=O)c1cc(S(=O)(=O)NCc2ccccc2)ccc1O)NCc1ccccc1,-7% (inactive)
25,Cc1ccc(-n2ncc3c2CCCC3NC(=O)c2csnn2)cc1C (centres undefined),21% (active)
26,Cc1ccc(CNS(=O)(=O)c2cc3c4c(c2)CCN4C(=O)CC3)cc1,-9% (inactive)
27,Clc1ccc(Nc2nc3cccnc3s2)cc1,-18% (inactive)
